Measurements reported in the supplement of paper PMC11732987, “Enantioselective OTUD7B fragment discovery through chemoproteomics screening and high-throughput optimisation” (Communications Chemistry, 2025).

Assays:
Assay in all cases: log2 ratio of Biotin-Ahx-Ub-VS probe labelling (fragment/DMSO); higher = less target engagement (more negative = stronger competition), active = hit call of the paper (q ≤ 0.05, log2 ratio ≤ -1)
Conditions in all cases: compound concentration: 200 uM; treatment time: 3 h
USP19 = molecular target: T1, USP19 (UniProt O94966)
T1 sequence (whole entry): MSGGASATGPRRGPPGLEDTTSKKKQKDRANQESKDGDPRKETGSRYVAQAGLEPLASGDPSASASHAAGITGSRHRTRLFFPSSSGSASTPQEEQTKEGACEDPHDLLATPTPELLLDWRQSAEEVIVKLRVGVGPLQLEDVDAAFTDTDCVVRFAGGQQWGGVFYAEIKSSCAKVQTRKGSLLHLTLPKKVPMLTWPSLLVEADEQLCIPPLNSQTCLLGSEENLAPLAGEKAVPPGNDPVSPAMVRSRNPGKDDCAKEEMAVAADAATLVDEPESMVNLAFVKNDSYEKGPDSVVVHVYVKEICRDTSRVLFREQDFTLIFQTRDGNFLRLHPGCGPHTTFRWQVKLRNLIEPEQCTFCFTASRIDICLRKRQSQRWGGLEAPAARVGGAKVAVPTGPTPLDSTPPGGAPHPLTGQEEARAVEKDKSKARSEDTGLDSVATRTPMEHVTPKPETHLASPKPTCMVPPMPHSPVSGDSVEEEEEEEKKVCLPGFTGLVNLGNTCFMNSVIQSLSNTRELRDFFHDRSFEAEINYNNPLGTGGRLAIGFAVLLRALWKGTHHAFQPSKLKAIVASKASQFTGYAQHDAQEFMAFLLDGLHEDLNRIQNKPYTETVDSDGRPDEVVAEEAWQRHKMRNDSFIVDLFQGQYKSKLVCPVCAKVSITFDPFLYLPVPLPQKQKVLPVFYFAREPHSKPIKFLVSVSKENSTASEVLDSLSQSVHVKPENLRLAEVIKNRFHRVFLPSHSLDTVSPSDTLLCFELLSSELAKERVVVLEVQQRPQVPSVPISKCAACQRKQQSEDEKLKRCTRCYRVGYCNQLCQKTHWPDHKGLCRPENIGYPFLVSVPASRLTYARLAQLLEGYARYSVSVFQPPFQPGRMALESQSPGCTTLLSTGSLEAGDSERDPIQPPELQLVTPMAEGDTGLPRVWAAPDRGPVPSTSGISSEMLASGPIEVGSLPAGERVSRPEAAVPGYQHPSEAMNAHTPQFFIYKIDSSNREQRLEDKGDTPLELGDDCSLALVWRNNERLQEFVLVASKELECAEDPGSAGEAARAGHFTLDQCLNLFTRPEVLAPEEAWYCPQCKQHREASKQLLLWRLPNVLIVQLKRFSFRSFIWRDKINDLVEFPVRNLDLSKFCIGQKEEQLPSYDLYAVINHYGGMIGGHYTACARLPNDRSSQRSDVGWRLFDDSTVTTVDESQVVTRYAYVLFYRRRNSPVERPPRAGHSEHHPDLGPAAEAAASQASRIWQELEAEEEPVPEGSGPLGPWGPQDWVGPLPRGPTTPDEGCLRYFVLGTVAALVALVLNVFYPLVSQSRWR
Method in brief: (§1)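 Labelled DUBs from HEK293T lysate were NeutrAvidin-enriched, digested with LysC and trypsin, and run by diaPASEF LC-MS/MS. Before that, each 495 µg sample in Tris/CHAPS/IGEPAL buffer with protease inhibitors was treated in triplicate with fragment at 200 µM or vehicle for 3 h, then with Biotin-Ahx-Ub-VS at 0.5 µM final for 1 h. Values are average log2 ratios of fragment over vehicle by unpaired t-test, based on global-median-normalised Spectronaut label-free quantities from proteins with ≥2 unique peptides.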

USP22 = molecular target: T2, USP22 (UniProt Q9UPT9)
T2 sequence (whole entry): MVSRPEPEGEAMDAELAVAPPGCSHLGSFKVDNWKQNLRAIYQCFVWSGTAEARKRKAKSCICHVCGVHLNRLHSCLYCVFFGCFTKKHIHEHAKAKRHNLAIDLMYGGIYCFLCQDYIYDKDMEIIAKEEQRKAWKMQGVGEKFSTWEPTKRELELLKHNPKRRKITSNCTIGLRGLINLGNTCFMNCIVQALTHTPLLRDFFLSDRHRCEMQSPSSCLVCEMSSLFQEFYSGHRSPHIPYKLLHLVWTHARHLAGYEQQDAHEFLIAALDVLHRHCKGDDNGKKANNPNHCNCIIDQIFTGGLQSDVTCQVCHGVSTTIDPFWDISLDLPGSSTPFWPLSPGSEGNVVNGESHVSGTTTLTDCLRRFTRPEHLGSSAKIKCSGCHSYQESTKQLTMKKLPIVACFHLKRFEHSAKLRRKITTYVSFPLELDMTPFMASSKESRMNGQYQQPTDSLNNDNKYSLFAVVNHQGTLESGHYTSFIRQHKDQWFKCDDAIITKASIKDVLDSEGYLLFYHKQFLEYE
Method in brief: as §1

USP24 = USP24 (UniProt Q9UPU5)
Method in brief: as §1

USP25 = molecular target: T3, USP25 (UniProt Q9UHP3)
T3 sequence (whole entry): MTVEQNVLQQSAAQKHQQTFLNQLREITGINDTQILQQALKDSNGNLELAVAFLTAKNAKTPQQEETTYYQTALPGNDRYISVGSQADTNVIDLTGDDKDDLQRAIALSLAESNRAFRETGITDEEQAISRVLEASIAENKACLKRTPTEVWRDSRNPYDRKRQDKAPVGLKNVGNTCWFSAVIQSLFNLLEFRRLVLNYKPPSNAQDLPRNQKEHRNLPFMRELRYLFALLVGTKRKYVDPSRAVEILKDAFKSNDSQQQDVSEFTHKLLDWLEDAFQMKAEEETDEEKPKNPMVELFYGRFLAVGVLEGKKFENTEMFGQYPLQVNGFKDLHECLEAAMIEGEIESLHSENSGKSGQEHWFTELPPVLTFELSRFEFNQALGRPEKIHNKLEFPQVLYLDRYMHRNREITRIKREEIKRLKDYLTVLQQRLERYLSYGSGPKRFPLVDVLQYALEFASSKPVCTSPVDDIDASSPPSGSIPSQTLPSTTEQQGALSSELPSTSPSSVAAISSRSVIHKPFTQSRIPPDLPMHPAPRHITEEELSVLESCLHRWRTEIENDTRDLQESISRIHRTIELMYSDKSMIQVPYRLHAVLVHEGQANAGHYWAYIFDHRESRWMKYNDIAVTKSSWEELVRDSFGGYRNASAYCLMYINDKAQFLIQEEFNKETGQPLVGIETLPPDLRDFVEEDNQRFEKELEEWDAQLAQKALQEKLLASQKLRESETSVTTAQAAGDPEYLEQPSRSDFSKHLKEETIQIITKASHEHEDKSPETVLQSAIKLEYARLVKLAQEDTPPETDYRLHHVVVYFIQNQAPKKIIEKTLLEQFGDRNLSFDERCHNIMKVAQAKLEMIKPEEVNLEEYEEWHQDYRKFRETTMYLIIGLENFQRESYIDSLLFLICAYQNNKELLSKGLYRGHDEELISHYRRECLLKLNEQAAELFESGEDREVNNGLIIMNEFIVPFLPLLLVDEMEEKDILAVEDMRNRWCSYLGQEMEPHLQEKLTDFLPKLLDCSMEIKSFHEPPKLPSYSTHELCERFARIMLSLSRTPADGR
Method in brief: as §1

USP28 = molecular target: T4, USP28 (UniProt Q96RU2)
T4 sequence (whole entry): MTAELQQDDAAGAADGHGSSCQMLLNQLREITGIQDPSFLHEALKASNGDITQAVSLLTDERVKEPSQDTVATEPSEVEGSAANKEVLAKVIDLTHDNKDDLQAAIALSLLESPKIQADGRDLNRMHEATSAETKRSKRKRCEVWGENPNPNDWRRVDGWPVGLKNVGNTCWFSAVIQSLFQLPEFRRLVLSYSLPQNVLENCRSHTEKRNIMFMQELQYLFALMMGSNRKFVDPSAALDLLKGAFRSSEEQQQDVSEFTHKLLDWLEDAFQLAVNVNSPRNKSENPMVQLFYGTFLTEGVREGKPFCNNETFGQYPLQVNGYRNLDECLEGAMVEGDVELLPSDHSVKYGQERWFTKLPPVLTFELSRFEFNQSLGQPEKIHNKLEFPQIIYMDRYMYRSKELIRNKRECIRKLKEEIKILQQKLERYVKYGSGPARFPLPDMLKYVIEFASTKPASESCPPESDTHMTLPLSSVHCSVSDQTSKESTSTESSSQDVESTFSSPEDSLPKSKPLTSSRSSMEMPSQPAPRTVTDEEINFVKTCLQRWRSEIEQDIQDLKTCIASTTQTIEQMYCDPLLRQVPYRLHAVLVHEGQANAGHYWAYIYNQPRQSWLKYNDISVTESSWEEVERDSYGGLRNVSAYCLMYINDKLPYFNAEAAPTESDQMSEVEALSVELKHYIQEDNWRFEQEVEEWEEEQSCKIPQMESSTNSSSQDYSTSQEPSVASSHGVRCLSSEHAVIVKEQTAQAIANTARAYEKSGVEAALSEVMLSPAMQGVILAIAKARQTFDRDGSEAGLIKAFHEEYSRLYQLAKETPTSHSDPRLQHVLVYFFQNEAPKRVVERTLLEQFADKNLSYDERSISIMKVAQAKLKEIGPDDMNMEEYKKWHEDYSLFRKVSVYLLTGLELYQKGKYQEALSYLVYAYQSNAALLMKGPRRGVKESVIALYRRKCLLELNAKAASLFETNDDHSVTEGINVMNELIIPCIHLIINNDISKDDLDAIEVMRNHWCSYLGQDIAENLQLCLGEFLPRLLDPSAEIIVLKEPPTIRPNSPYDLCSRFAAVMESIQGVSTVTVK
Method in brief: as §1

Measured: log2 ratio of Biotin-Ahx-Ub-VS probe labelling

USP24, sequence (Q9UPU5 whole entry): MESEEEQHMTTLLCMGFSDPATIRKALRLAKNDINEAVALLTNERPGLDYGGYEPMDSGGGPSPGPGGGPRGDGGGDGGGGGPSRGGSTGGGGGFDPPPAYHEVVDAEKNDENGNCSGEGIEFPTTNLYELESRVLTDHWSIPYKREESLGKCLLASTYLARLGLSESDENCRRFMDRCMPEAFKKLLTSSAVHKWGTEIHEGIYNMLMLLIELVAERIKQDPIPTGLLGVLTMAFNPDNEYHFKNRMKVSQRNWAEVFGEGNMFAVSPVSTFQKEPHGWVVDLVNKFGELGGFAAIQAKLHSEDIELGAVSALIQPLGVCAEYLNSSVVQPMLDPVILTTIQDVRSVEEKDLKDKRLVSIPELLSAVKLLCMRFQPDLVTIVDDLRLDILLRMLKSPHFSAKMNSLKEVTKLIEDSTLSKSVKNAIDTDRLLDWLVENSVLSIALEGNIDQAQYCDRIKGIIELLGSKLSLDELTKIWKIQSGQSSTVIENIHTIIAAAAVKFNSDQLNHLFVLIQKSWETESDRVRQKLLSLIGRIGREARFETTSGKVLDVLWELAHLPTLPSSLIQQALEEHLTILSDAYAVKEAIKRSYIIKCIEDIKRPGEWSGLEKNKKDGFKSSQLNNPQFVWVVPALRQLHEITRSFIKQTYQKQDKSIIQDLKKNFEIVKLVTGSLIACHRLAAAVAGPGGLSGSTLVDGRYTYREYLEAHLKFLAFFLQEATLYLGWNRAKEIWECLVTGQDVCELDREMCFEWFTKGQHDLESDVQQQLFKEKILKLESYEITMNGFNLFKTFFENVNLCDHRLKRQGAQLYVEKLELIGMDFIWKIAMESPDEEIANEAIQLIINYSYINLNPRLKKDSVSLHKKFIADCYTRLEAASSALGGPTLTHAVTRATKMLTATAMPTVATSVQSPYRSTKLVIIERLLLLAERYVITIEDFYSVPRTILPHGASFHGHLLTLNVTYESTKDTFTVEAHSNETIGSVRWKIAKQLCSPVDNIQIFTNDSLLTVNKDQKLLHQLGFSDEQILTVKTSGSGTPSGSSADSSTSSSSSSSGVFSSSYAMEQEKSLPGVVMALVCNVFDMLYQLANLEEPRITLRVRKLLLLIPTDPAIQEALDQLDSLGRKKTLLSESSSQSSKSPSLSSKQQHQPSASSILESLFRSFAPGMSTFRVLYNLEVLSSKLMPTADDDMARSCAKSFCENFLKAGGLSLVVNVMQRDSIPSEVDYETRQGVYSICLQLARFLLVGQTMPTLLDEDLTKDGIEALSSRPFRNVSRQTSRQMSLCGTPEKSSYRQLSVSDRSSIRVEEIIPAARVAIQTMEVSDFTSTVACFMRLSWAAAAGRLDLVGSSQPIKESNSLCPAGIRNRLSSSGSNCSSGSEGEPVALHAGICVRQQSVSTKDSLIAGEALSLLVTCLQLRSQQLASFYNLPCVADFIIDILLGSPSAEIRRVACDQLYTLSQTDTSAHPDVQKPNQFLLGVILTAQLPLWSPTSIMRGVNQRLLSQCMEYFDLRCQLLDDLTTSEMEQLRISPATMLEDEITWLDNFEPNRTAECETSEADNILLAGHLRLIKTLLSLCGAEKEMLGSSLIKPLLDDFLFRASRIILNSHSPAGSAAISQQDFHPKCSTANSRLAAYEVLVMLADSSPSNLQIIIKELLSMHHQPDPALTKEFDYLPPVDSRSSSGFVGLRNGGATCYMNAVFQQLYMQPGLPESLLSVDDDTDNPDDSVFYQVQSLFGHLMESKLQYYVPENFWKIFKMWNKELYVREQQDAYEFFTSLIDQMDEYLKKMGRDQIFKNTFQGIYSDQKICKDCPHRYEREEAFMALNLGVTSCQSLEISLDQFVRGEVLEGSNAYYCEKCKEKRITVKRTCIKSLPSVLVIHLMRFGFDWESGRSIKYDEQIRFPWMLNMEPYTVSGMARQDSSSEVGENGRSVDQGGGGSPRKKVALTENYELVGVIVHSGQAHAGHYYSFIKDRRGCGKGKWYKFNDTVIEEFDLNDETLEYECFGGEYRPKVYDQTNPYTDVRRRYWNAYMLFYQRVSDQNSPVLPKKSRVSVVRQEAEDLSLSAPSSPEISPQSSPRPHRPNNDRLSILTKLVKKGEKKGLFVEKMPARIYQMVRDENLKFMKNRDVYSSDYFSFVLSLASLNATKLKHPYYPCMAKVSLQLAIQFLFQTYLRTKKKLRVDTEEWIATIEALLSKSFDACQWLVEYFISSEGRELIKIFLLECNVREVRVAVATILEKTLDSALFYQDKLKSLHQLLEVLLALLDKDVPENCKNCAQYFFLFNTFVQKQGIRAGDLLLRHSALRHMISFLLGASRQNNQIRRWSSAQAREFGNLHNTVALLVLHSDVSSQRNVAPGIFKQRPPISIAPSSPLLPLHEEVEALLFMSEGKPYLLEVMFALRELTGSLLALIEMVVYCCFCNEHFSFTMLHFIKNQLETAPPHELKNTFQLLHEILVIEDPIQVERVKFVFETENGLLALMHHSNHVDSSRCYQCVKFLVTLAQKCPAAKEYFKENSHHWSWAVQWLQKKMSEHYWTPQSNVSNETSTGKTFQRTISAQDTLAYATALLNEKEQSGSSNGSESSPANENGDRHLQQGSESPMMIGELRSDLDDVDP

O=C(CCl)Nc1ccc(F)cc1F
inactive: USP19 -0.101 | USP22 -0.241 | USP24 -0.312 | USP25 -0.265 | USP28 -0.838
